From PubChem BioAssay (NCATS)
Records with an inconclusive call do not appear. Where a call stands in place of a potency, no number is given. Unmarked numbers belong to inactive results. Activity calls are given as the source filed them. Calls come from the whole dose curve.

Assay: Cytotoxicity counterscreen for inhibitors of SARS-CoV-2 cell entry (AID 1645845); note: nearly all actives have a fitted effect of over 50% in size
Settings: cell viability (SARS-CoV-2 entry assay cells); series mostly up to 57.1 µM; activity change, negative = cytotoxicity: at the top concentration
How it was run: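 Counterscreen run in the same HEK293-ACE2 line as the pseudotyped-particle entry assay, without particles. Viability after 48 h at 37 C was read as ATP luminescence, scaled between cell-containing and cell-free wells.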

Compound | Potency | outcome | activity change, negative = cytotoxicity [%]
COc1ccc(C(=O)N2CCN(c3ccc4c(c3)CCC(=O)N4)CC2)cc1OC | inactive |  | 
OCC(O)COc1ccc(Cl)cc1 (stereo not drawn) |  | inactive [at 171 µM] | 
CC(=O)OCC(=O)[C@@]12OC3(CCCC3)O[C@@H]1C[C@H]1[C@@H]3CCC4=CC(=O)C=C[C@]4(C)[C@@]3(F)[C@@H](O)C[C@@]12C |  | inactive | 
O=S(O)CNc1ccc(S(=O)(=O)c2ccc(NCS(=O)O)cc2)cc1 |  | inactive | 
CN(C(=O)CO)c1c(I)c(C(=O)NCC(O)CO)c(I)c(C(=O)NCC(O)CO)c1I (stereo not drawn) |  | inactive | 
CC(Oc1ccccc1)C(=O)N[C@@H]1C(=O)N2[C@@H]1SC(C)(C)[C@@H]2C(=O)O (stereo partly drawn) |  | inactive | 
CC(=O)NC(C=O)C(O)C(O)[C@H](O)CO (stereo partly drawn) |  |  | -13.3
CNC(=O)C[C@@H](N)C(=O)N[C@@H](C(=O)N[C@@H]1C(=O)N2[C@@H]1SC(C)(C)[C@@H]2C(=O)O)c1ccc(O)cc1 |  | inactive | 
C[C@@H]1C[C@H]2[C@@H]3C[C@H](F)C4=CC(=O)C=C[C@]4(C)[C@@]3(F)[C@@H](O)C[C@]2(C)[C@@]1(O)C(=O)COC(=O)C(C)(C)C |  | inactive | 
CN(C)C=Nc1c(I)cc(I)c(CCC(=O)O)c1I |  | inactive | 
Nc1nc(CC(=O)Nc2ccc(CCNC[C@H](O)c3ccccc3)cc2)cs1 |  | inactive | 
CCCCC(CC)COC(=O)c1ccc(Nc2nc(Nc3ccc(C(=O)OCC(CC)CCCC)cc3)nc(Nc3ccc(C(=O)OCC(CC)CCCC)cc3)n2)cc1 (stereo not drawn) |  | inactive | 
CCCCC[C@H](O)/C=C/[C@@H]1[C@@H](C/C=C/CCCC(=O)O)[C@@H](O)C[C@H]1O |  |  | -4.09
